Our source for the z-score and composite z-score values is PubChem BioAssay.

Active and inactive are the calls of the source.

Experiment [1] can be described thus: optical density shifts of acrAB sulA E. coli – strain DRC41, OD650, 48 h, E. coli filamentation inducer project, primary screen (AID 1152).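 Note: E. coli MC1000 strain DRC41 lacking acrAB efflux pump and sulA.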 Particulars: higher = more signal, called active from +8 up or from −8 down.
The nature of experiment [2]: probe aLefty1 binding on compound microarray – biochemical, small-molecule microarray, 635/667 nm fluorescence, primary screen (AID 1153).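 Note: score merges spot fluorescence with signal-to-noise ratio from the scanned slide images.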 Particulars: higher = more signal.
Experiment [3] is described as follows: plasmodial surface anion channel blockers, osmotic lysis – cell-based, P. falciparum Indochina, OD700, 1 h, primary screen (AID 1154). Particulars: P. falciparum Indochina infected RBC osmotic lysis, higher = more signal, called active from +8 up or from −8 down.
A short description of experiment [4]: plasmodial surface anion channel blockers, osmotic lysis – cell-based, P. falciparum Indochina, OD700, 2 h, primary screen (AID 1155).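 Note: lysis reports solute entry through the parasite surface anion channel PSAC.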 Particulars: P. falciparum Indochina infected erythrocytes, higher = more signal, called active from +8 up or from −8 down.
Experiment [5] in a line: changes in parasitized red cell lysis, either direction – P. falciparum Indochina, OD700, 3 h, PSAC antagonist project, primary screen (AID 1156). Particulars: P. falciparum-infected erythrocytes, osmotic lysis, higher = more signal, called active from +8 up or from −8 down.
Experiment [6] can be described thus: plasmodial surface anion channel blockers, osmotic lysis – cell-based, P. falciparum Indochina, OD700, 18 h, primary screen (AID 1157). Particulars: P. falciparum Indochina infected erythrocytes, osmotic lysis OD700, 18 h; higher = more signal, called active from +8 up or from −8 down.
The nature of experiment [7]: S6 kinase pathway phospho-S6 level changes – cell-based, A549, cytoblot, luminescence, serum-stimulated, primary screen (AID 1158).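 Note: serum-stimulated A549 lung adenocarcinoma cells; signal is phosphorylated S6 detected by cytoblot immunostaining with HRP secondary.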 Particulars: 5 h, higher = more signal.
Experiment [8] addresses NADPH oxidase 2 (Homo sapiens) (UniProt P04839). Briefly: compounds shifting NOX2 Amplex Red fluorescence – cell-based, HEK293-NOX2, PMA-stimulated, NOX inhibitor project, primary screen (AID 1159). Note: test concentration not given here. Particulars: 45 min, higher = more signal, called active from +8 up or from −8 down.
In experiment [9] the target is NADPH oxidase 4 (Homo sapiens) (UniProt Q9NPH5). The experiment is described as follows: compounds shifting NOX4 Amplex Red fluorescence – cell-based, HEK293-NOX4, tetracycline-induced, NOX inhibitor project, primary screen (AID 1160). Particulars: HEK293-NOX4, Amplex Red H2O2 fluorescence, 45 min; higher = more signal, called active from +8 up or from −8 down.
Sequence of NADPH oxidase 4 (Homo sapiens) (Q9NPH5 whole entry, looked up): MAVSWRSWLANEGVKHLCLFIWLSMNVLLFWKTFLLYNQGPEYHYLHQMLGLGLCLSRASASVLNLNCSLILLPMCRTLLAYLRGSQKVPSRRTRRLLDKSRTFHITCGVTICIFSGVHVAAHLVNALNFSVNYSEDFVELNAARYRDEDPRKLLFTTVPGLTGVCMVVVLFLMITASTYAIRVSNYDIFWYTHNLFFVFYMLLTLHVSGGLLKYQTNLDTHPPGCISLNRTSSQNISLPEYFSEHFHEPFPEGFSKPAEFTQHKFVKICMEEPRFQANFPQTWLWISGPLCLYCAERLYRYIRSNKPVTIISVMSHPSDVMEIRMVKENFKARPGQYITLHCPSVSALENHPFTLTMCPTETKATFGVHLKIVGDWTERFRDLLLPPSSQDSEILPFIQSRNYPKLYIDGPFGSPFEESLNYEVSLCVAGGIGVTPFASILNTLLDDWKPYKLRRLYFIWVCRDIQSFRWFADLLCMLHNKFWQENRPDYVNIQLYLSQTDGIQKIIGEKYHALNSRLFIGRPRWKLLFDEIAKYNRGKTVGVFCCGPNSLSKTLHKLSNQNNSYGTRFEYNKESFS
The target of experiment [10] is NADPH oxidase 5 (Homo sapiens) (UniProt Q96PH1). The experiment is described as follows: compounds shifting NOX5 Amplex Red fluorescence – cell-based, HEK293-NOX5, NOX inhibitor project, primary screen (AID 1161). Particulars: HEK293-NOX5, ionomycin, 45 min, higher = more signal.
Sequence of NADPH oxidase 5 (Homo sapiens) (Q96PH1 whole entry, looked up): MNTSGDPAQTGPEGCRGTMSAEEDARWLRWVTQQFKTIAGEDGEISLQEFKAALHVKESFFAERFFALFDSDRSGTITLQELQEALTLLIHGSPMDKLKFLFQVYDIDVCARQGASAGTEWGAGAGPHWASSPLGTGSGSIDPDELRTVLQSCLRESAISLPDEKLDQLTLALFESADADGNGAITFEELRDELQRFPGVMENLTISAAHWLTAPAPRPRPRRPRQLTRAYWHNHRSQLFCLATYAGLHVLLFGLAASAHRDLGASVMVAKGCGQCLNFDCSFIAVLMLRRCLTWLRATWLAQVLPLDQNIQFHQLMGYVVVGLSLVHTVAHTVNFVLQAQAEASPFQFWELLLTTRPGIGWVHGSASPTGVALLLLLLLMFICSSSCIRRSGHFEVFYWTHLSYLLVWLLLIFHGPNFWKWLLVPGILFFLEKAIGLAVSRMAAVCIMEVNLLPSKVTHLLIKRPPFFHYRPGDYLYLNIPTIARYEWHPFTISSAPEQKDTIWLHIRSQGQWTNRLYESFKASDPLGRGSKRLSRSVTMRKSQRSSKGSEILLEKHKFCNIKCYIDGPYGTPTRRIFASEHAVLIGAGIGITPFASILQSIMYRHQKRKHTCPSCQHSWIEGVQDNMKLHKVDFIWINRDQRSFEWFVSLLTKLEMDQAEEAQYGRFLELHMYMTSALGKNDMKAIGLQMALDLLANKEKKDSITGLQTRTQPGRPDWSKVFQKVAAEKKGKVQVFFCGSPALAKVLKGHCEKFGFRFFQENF
The nature of experiment [11]: compound effects on lung adenocarcinoma cell viability – A549, calcein-AM fluorescence, 48 h, basal, profiling panel (AID 1162). Note: test concentration not given here. Particulars: higher = more signal.
A short description of experiment [12]: compound effects on differentiated 3T3-L1 adipocyte viability – cell-based, 3T3-L1 adipocytes, calcein-AM fluorescence, 48 h, basal, profiling panel (AID 1163). Note: test concentration not given here. Particulars: 3T3-L1 adipocytes viability, higher = more signal.
Experiment [13] is described as follows: compound effects on hepatocellular carcinoma cell viability – HepG2, calcein-AM fluorescence, 48 h, basal, profiling panel (AID 1164). Note: test concentration not given here. Particulars: higher = more signal.
Experiment [14] is described as follows: compound effects on multiple myeloma cell viability – MM1S, calcein-AM fluorescence, 48 h, basal, profiling panel (AID 1165).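 Note: viability of MM1S multiple myeloma cells under basal unstimulated conditions; test concentration not given here.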 Particulars: higher = more signal.
The nature of experiment [15]: calcein-AM signal in unstimulated myeloma cells – cell-based, calcein-AM fluorescence, 48 h, PK04 Diversity Set, profiling panel (AID 1166).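 Note: cells grown under basal conditions without added stimulus; test concentration not given here.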 Particulars: RPMI8226 myeloma viability, higher = more signal.
Experiment [16] is described as follows: JC-1 mitochondrial signal, unstimulated HepG2 cells – cell-based, JC-1 fluorescence, 24 h, 100 nL compound, profiling panel (AID 1167). Note: test concentration not given here. Particulars: HepG2 mitochondrial potential, higher = more signal.
Experiment [17] in a line: JC-1 mitochondrial signal, unstimulated adipocytes – cell-based, JC-1 fluorescence, 3T3-L1 adipocytes, 24 h, 100 nL compound, profiling panel (AID 1168). Note: test concentration not given here. Particulars: JC-1 mitochondrial fluorescence, higher = more signal, called active from +8 up or from −8 down.
Experiment [18] in a line: JC-1 mitochondrial signal, unstimulated myeloma cells – cell-based, JC-1 fluorescence, RPMI8226, 24 h, 100 nL compound, profiling panel (AID 1169). Note: test concentration not given here. Particulars: JC-1 mitochondrial potential fluorescence, higher = more signal.
Experiment [19] can be described thus: JC-1 mitochondrial signal, unstimulated MM1S myeloma – cell-based, JC-1 fluorescence, 24 h, 100 nL compound, profiling panel (AID 1170). Note: test concentration not given here. Particulars: MM1S mitochondrial potential, higher = more signal.
The nature of experiment [20]: resazurin metabolic signal in A549 cells – cell-based, resazurin fluorescence, 24 h, PK04 Diversity Set, profiling panel (AID 1171). Note: test concentration not given here. Particulars: A549 viability, higher = more signal, called active from +8 up or from −8 down.

Sequence of NADPH oxidase 2 (Homo sapiens) (P04839 whole entry, looked up): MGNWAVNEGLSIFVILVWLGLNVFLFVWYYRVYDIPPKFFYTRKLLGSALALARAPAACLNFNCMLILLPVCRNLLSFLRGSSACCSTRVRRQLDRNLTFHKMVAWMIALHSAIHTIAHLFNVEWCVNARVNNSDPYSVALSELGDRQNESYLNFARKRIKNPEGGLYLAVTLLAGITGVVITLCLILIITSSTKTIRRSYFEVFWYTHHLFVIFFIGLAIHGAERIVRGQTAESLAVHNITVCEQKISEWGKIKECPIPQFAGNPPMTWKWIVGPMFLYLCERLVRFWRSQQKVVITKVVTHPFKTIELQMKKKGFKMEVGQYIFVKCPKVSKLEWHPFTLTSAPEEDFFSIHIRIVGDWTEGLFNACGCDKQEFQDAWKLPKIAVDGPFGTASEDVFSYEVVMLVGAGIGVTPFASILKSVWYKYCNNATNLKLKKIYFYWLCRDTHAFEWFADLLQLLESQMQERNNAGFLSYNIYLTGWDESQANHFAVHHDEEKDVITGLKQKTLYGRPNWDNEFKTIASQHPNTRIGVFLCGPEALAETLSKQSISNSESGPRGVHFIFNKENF

Consider `COC(=O)[C@@]1(Cc2ccc(F)cc2)[C@H]2c3cc(C(=O)N(C)C)n(CCc4ccc(O)c(O)c4)c3C[C@H]2CN1C(=O)c1ccccc1`, for which the z-score was -0.81 (inactive) in experiment [1]; 0.183 (inactive) in experiment [3]; 0.194 (inactive) in experiment [4]; 0.248 (inactive) in [5]; 0.494 (inactive) in experiment [6]; 0.407 in [7]. Also, the z-score was -0.168 (inactive) in experiment [8]; -1.31 (inactive) in [9]; -0.966 in [10]; -0.681 in experiment [11]; -1.17 in experiment [12]; 0.193 in [13]. Moreover, the z-score in experiment [14] is 0.287; in [15], -0.238; in experiment [16], 0.86; in experiment [17], 0.243 (inactive); in experiment [18], -0.672; in experiment [19], -1.95. For the same compound, in experiment [20], the z-score is -0.238 (inactive). Further, the composite z-score in [2] is 0.162.
As for `COC(=O)[C@@]1(Cc2ccc(OC)cc2)[C@H]2c3cc(C(=O)N4CCCC4)n(Cc4ccc(C(F)(F)F)nc4)c3C[C@H]2CN1C(=O)c1ccccc1`, the z-score was -2.07 (inactive) in experiment [1]; 6.38 (inactive) in [3]; 4.52 (inactive) in experiment [4]; 0.746 (inactive) in experiment [5]; 3.37 (inactive) in [6]; -0.249 in experiment [7]. Besides, the z-score in experiment [8] is 0.101 (inactive); in experiment [9] it was 0.564 (inactive); in experiment [10] it was 0.63; in [11] it was -1.3; in experiment [12], 0.202; in experiment [13], 0.0749. Also, the z-score in [14] was -1.03; in experiment [15] it was -1.33; in [16], 0.952; in [17] it was -1.59 (inactive); in [18], -0.779; in experiment [19], -1.69. For the same compound, the z-score in experiment [20] is -0.266 (inactive). In experiment [2], this compound had a composite z-score of -0.0647.
Take `O=C1O[C@@H](c2ccccc2)[C@@H](c2ccccc2)N2[C@@H](c3ccc(OCCO)cc3)[C@]3(C(=O)Nc4ccc(C#CC5(O)CCCCCC5)cc43)[C@@H](C(=O)O)[C@H]12`: the z-score in [1] is 1.87 (inactive); in [3], -1.17 (inactive); in [4], -0.927 (inactive); in [5], -8.35 (active); in experiment [6] it was -0.76 (inactive); in [7], 0.169. The z-score in experiment [8] was 2.21 (inactive); in [9], -0.56 (inactive); in experiment [10] it was 0.314; in experiment [11], 0.942; in experiment [12], 0.297; in [13] it was 1.36. Further, the z-score was 0.213 in [14]; 0.342 in [15]; -0.969 in experiment [16]; -0.448 (inactive) in experiment [17]; -0.169 in [18]; 0.0439 in experiment [19]. Also, in experiment [20], the z-score was 1.12 (inactive). For the same compound, the composite z-score in [2] is -0.0862.
As to `COC(=O)C(CC#Cc1ccc2c(c1)[C@]1(C(=O)N2)[C@H](C(=O)N2CCc3cc(OC)c(OC)cc3C2)[C@H]2C(=O)O[C@H](c3ccccc3)[C@H](c3ccccc3)N2[C@@H]1c1ccccc1OCCO)C(=O)OC`, the z-score was 0.113 (inactive) in [1]; 2.85 (inactive) in experiment [3]; 1.76 (inactive) in [4]; 0.848 (inactive) in experiment [5]; 1.08 (inactive) in [6]; -0.416 in experiment [7]. Also, the z-score in experiment [8] is 2.02 (inactive); in [9] it was 0.405 (inactive); in experiment [10], 1.9; in [11] it was -0.179; in experiment [12], -0.665; in [13], 0.43. In addition, the z-score was -0.151 in experiment [14]; 0.546 in experiment [15]; -0.0236 in experiment [16]; 0.968 (inactive) in experiment [17]; -0.839 in experiment [18]; -1.42 in experiment [19]. Moreover, the z-score in experiment [20] was -0.694 (inactive). The same compound returned a composite z-score in experiment [2] of 0.0429.
`COc1ccc([Si](C)(C)[C@H]2[C@H](CC(=O)N3Cc4ccccc4C[C@H]3CO)O[C@@]3(C(=O)N(c4ccccc4)c4ccccc43)[C@@H]2C)cc1`: the z-score in experiment [1] is 0.968 (inactive); in experiment [3] it was 11.9 (active); in experiment [4], 2.16 (inactive); in experiment [5] it was 1.24 (inactive); in experiment [6] it was 1.09 (inactive); in [7] it was 1.35. Besides, the z-score was -1.56 (inactive) in [8]; -0.499 (inactive) in experiment [9]; -2.51 in [10]; -0.782 in [11]; 0.898 in experiment [12]; -0.755 in experiment [13]. The z-score in experiment [14] is -2.67; in [15] it was -4.49; in experiment [16] it was 0.959; in experiment [17], -0.652 (inactive); in [18], -1.1; in experiment [19] it was -0.81. In addition, in experiment [20], the z-score was 0.698 (inactive). In experiment [2], this compound came in with a composite z-score of 0.701.
`CN(C)CCCNC(=O)[C@@H]1c2ccccc2C(=O)N(Cc2ccccc2C(F)(F)F)[C@H]1c1ccc(CO)cc1`: the z-score is 1.77 (inactive) in experiment [1]; 2.54 (inactive) in [3]; 0.793 (inactive) in [4]; 1.21 (inactive) in [5]; 0.64 (inactive) in experiment [6]; -0.0975 in experiment [7]. In addition, the z-score in [8] was 0.383 (inactive); in experiment [9], 1.03 (inactive); in [10] it was 1.11; in experiment [11] it was 1.42; in [12] it was 0.747; in experiment [13] it was 1.13. In addition, the z-score was 0.353 in [14]; 1.09 in experiment [15]; 2.98 in experiment [16]; -0.343 (inactive) in experiment [17]; 0.188 in experiment [18]; -0.317 in experiment [19]. Further, the z-score in experiment [20] is 1.45 (inactive). This compound had a composite z-score in experiment [2] of -0.103.
For the compound `COCCOC(=O)N1C(=O)[C@@]2(c3cc(C#CCNC(N)=O)ccc31)[C@H](C(=O)Nc1nc3ccccc3s1)[C@H]1C(=O)O[C@H](c3ccccc3)[C@H](c3ccccc3)N1[C@@H]2c1ccccc1OCCO`, the z-score in [1] was 1.14 (inactive); in experiment [3], 2.15 (inactive); in experiment [4], 0.215 (inactive); in experiment [5] it was 0.483 (inactive); in experiment [6], -1.08 (inactive); in [7] it was 2.18. For the same compound, the z-score in [8] was 1.41 (inactive); in experiment [9], 0.695 (inactive); in [10], 0.934; in experiment [11], 1.01; in experiment [12], 0.706; in [13], -0.0995. Besides, the z-score in experiment [14] is 0.223; in experiment [15], 0.405; in [16], -2.73; in experiment [17] it was 2.4 (inactive); in experiment [18] it was -0.981; in [19], -1.64. The z-score in [20] is -1.29 (inactive). Besides, in experiment [2], the composite z-score was 0.646.
For the compound `O=C1O[C@H](c2ccccc2)[C@H](c2ccccc2)N2[C@H]1[C@@H](C(=O)N1CCN(c3ncccn3)CC1)[C@]1(C(=O)Nc3ccc(C#CCCO)cc31)[C@H]2c1ccc(O)cc1`, the z-score was -0.951 (inactive) in [1]; 1.28 (inactive) in [3]; 0.436 (inactive) in experiment [4]; 1.2 (inactive) in [5]; 0.0991 (inactive) in experiment [6]; 0.201 in experiment [7]. Also, the z-score in experiment [8] was 0.84 (inactive); in experiment [9], 0.722 (inactive); in [10] it was 1.41; in [11], 0.356; in [12], 0.255; in [13], 0.775. Further, the z-score in experiment [14] was -0.0982; in [15], -0.26; in experiment [16], -0.19; in experiment [17], -0.501 (inactive); in experiment [18] it was -0.443; in experiment [19], -0.0233. Also, in experiment [20], the z-score is 1.59 (inactive). For the same compound, the composite z-score in experiment [2] worked out at 0.208.
